# Screening results from PubChem.
# TCR activator: activates T cell receptor signaling; 330,000 tested, under 10 active; AID 504894; primary human leukocytes, anti-CD3, IL-2 HTRF, 48 h; Potency, µM (doses to about 9.22 µM), for the others: at the highest dose activation of IL-2 secretion, actives largely listed as activators; note: % of control where 0% means no effect
#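 Primary human leukocytes were stimulated with a-CD3 beads plus compounds for 48 hr without co-stimulation; secreted IL-2 was quantified by HTRF using a-IL-2-K (europium cryptate) and a-IL-2-d2, excited at 320nm with acceptor emission read at 665nm.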
# Glioma ERSR ind: induces the endoplasmic reticulum stress response in human glioma cells; U87-MG GRP78 promoter luciferase reporter, 16 h; 420,000 compounds, 0.02% hits; Potency, µM, without a hit: at the highest dose activation, most hits filed as activators; note: potency is the fitted concentration of half-maximal effect; series mostly up to about 76 µM; % of control where 0% means no effect; nearly all actives have a fitted effect of over 35% in size
#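 ERSR induction read as luciferase luminescence (Bright-Glo, 10 min at room temperature) in stably transfected human U87-MG glioma cells exposed to compounds for 16 h, using GRP78 as sensor.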
# TSHR antagonist: blocks TSH signaling through the human TSH receptor | TSHR-expressing cells, TSH-stimulated cAMP HTRF, 2 h; active compounds read low | P16473 | AID 504810 | activity change, negative = inhibition, % at 11.5 µM | 330,000 compounds, 0.2% hits;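 active = activity change below a set negative limit, meaning inhibition stronger than a set level, cut at about -70% in these data; inconclusive = activity change between two set negative limits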; note: % is set by controls: 0 for no effect and ±100 for the full control effect
# Target sequence (P16473 whole entry, looked up): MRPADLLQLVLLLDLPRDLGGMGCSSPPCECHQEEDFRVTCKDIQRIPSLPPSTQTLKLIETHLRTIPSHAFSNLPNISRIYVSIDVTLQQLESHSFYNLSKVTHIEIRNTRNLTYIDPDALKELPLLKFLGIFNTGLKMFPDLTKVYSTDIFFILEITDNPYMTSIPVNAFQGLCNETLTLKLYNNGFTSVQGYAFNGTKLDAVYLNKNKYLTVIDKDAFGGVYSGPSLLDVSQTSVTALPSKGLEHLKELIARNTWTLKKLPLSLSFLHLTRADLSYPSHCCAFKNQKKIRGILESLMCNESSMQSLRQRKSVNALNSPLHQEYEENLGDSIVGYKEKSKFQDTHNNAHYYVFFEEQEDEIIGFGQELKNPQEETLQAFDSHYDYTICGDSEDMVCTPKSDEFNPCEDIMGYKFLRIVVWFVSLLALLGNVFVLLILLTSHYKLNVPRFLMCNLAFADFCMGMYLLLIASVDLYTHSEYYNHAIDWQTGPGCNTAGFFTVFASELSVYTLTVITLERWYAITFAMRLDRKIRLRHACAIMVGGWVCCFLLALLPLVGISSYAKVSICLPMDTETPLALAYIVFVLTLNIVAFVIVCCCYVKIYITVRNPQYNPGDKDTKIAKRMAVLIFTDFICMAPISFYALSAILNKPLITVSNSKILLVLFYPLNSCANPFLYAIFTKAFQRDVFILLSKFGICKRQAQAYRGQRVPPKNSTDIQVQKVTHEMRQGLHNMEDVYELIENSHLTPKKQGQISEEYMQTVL
#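 Read-out is FRET at 665 nm (cryptate excitation 337 nm) from a cryptate-tagged anti-cAMP antibody, competed by cell cAMP against cAMP-d2. Compounds are tested on freshly harvested TSHR cells challenged with 4nM TSH (EC80) for 2 hours at 37 deg C.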
# Akt phos inh: blocks phosphorylation of Akt; Neuro2A IGF-stimulated pAkt S473 HTRF, 20 min; active compounds read low; activity change, % for hits at 50 µM; 360,000 compounds, 0.32% hits; AID 651550; in the data active = activity change below about -80%; inconclusive = mostly about -51% to -80%; note: % is set by controls: 0 for no effect and ±100 for the full control effect
#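 Neuro2A cells in DMEM with 0.5% FBS, overnight at 37 deg C, given compound at single 50 µM final, then IGF (6 nM final) for 20 min at 37 deg C. Lysed; phospho-Akt Ser473 by HTRF after 24 h, 665/615 ratio.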
# LDHA inh: inhibitors of human lactate dehydrogenase A. AID 1347041. P00338. activity change, % (values are at about 110 or 230 µM). purified LDHA, NADH/diaphorase-resazurin fluorescence; active compounds read low. 480,000 compounds, 0.15% hits; in the data active = activity change below about -30%; inconclusive = mostly about -25% to -30%;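 note: plate controls were DMSO wells for no effect and wells without enzyme for full effect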
#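 LDH5 2 nM; NADH 0.06 mM, pyruvate 0.2 mM; 200 mM Tris pH 7.4, EDTA, Tween-20; 5 min RT. Detection: diaphorase 0.133 mg/mL + resazurin 37 µM, fluorescence ex540/em590 at 0 and 20 min; normalized to enzyme-free and DMSO wells.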
# RGS4 inhibitor: inhibitors of human regulator of G protein signaling 4. 390,000 compounds, 0.039% hits. Transcreener GDP fluorescence polarization, RGS4-accelerated GTP hydrolysis. Potency, µM (titrated, usually from 114 µM), without a hit: at the top dose activity change, negative = inhibition, usual class: inhibitors. P49798; note: potency is the fitted concentration of half-maximal effect; % is set by controls: 0 for no effect and ±100 for the full control effect; nearly all actives have a fitted effect of over 75% in size
#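 MLSMR compounds (23 nl, pin-transferred) preincubated 10 min at room temperature with a 500nM (2x) first reagent, then RGS4 at 900nM (2x) plus Transcreener GDP mix added; fluorescence polarization (620/688 nm) read before and after 90 min at 30 °C.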
# Numbers without * were called inactive; i = inactive; ? = inconclusive; / = no result shown; ! = not confirmed by another sample. This is a sample that favours compounds with a hit; in the whole collection about 0.55% have one here. Unless noted, calls come from the whole dose curve; as a rule, active = well fitted curve in the direction sought with a large enough effect; inconclusive = small, poorly fitted or top-dose-only effect, or another doubt; inactive = no such curve, though single readings can be large; an effect the other way counts as inactive or inconclusive.
SMILES,TCR activator,Glioma ERSR ind,TSHR antagonist,Akt phos inh,LDHA inh,RGS4 inhibitor
C[C@H]1O[C@@H](OC2CC[C@]3(C=O)[C@H]4CC[C@]5(C)[C@@H](C6=CC(=O)OC6)CC[C@]5(O)[C@@H]4CC[C@]3(O)C2)CC2OC(C)(C)OC21 (some centres not stated),1%,-4%,-74*,i,-2,12%
C=CCNC(=O)c1c(N)n(Cc2ccccc2)c2nc3ccccc3nc12,/,/,/,/,45,/
Cc1ccc(S(=O)(=O)Oc2ccccc2C=C2C(=O)NC(=O)NC2=O)cc1,/,3%,/,i,-11,/
C[N+](C)(C)Cc1cccs1,/,/,/,/,0,/
c1coc(CN2Cc3ccccc3-n3nncc3C2)c1,/,-7%,/,i,-32*,/
Cc1cc(C[N+](C)(C)C)oc1C,/,/,/,/,12,/
Cn1c[n+](C)cc1C(O)c1ccccc1 (configuration not stated),-2%,-6%,7,i,-61*!,?
O=C1NC(=S)NC(=O)C12C(c1ccc(F)cc1)NC(=S)NC2c1ccc(F)cc1 (configuration not stated),4%,-1%,-1,-118%*,-3,-22%
NC(=O)C1CCN(C(=O)c2cn(Cc3ccccc3)c3ccccc23)CC1,/,/,/,/,-15,/
Cc1cc2c(C(C)C)c(O)c(O)c(C=O)c2c(O)c1-c1c(C)cc2c(C(C)C)c(O)c(O)c(C=O)c2c1O,/,-14%,-80*!,/,-14,4.2µM*
CCOc1ccccc1N=C1SCCCN1C,-1%,-6%,0,i,-38*,-27%
O=C1NC(=S)NC(=O)C12C(c1ccccc1)NC(=S)NC2c1ccccc1 (configuration not stated),-3%,-2%,2,i,-3,-18%
O=C(c1ccco1)c1cn(Cc2ccccc2Cl)c2ccccc12,2%,-4%,10,i,1,-4%
CCc1ccc2[nH]c(C)c(CCN)c2c1,/,/,/,/,-2,/
COc1cc(C(C)=O)ccc1OC(=O)N(C)c1ccccc1,/,-4%,-122*,i,-3,27%
COc1ccc(OCCOc2cccc(C=C3C(=O)NC(=O)NC3=O)c2)cc1,/,/,-9,/,/,/
O=C1NC(=O)C(=Cc2ccccc2Oc2ccc(F)cc2)C(=O)N1,-4%,-3%,4,i,-40*,?
CN(C)c1ccc(-[n+]2ccc(-c3cc[n+](-c4ccc(N(C)C)cc4)cc3)cc2)cc1,/,/,/,/,46,/
CCN(CC)P(=O)(NC(=O)C(Cl)(Cl)Cl)N(CC)CC.[Cl-].[Cl-].[Cl-].[Nd+3],-1%,-6%,1,i,-49*,?
C=C1C([C@@H](O)C[C@H](C)C2O[C@@]3(CCCCO3)CC[C@H]2C)OC2CC[C@@]3(CC[C@@H](/C=C/[C@@H](C)C4CC(C)=C[C@]5(O4)O[C@H](C[C@@](C)(O)C(=O)O)CCC5O)O3)OC2[C@@H]1O (some centres not stated),/,-3%,/,/,/,?
COc1cc(/C=C(/C)[N+](=O)[O-])cc(OC)c1OC,/,/,/,/,3,/
OCC[n+]1c2ccccc2nc2ccc(N3CCOCC3)cc21,4%,-4%,-71*,i,19,?
CC(=NCCN1CCOCC1)c1c(O)n(-c2ccccc2C)c(=O)[nH]c1=O,5%,-6%,3,i,3,-11%
COC(=O)C1=C(c2ccc(-c3ccccc3)c(F)c2)C[C@@H]2CC[C@H]1N2C(=O)NCc1ccco1,-2%,-3%,-83*,i,1,-22%
CN1C(CC(O)c2ccccc2)CCCC1CC(O)c1ccccc1 (configuration not stated),10%,0%,-3,i,-2,13%
SMILES,TCR activator,Glioma ERSR ind,TSHR antagonist,Akt phos inh,LDHA inh,RGS4 inhibitor
C[C@]12CC[C@H]3[C@@H](CC[C@]4(O)C[C@@H](O)CC[C@]34C=O)[C@@]1(O)CC[C@@H]2C1=CC(=O)OC1,-1%,-5%,-72*,i,-4,-11%
CCCN1CCc2cc(O)cc3c2[C@H]1Cc1ccc(O)c(O)c1-3,10%,-15%,-16,i,60,0.53µM*!
O=[N+]([O-])/C=C\c1ccc2c(c1)OCO2,/,/,/,/,8,/
[O]=[Sb]([OH])([OH])[c]1ccccc1,/,-2%,/,/,-38*,?
COC(=O)C1=C(c2ccc(-c3ccccc3)c(F)c2)C[C@@H]2CC[C@H]1N2C(=O)NC(C)C,-4%,-6%,-93*,i,3,2%
C=CCNC(=O)c1c(N)n(Cc2ccco2)c2nc3ccccc3nc12,-9%,-5%,-1,-99%*,-1,?
Cc1ccc(C)c(NC(=O)c2cn(Cc3ccccc3)nn2)c1,/,/,/,/,7,/
COc1ccc(CN2CCN(C(=O)COc3ccc4ccccc4c3)CC2)cc1,/,/,/,/,-2,/
CN(CCOc1ccc(C=C2C(=O)NC(=O)NC2=O)cc1)c1ccccn1,4%,2%,-12,i,-32*,?
CC(=O)N1CCCSC1=Nc1ccccc1,4%,-4%,-2,i,-6,26%
O=C(c1ccco1)c1cn(Cc2ccccc2)c2ccccc12,4%,-3%,-10,-87%*,-4,7%
C[N+](C)(C)CC1CC1,/,/,/,/,5,/
CCC(=NCCN1CCOCC1)c1c(O)n(-c2ccccc2C)c(=O)[nH]c1=O,1%,-5%,-8,-122%*,0,-4%
CCCCN=C[C@]12CCC(O)CC1(O)CCC1[C@@H]2CC[C@]2(C)[C@H](C3C=CC(=O)O3)CCC12O (some centres not stated),4%,-7%,-70*,i,-7,19%
N#CC(C#N)=Cc1ccc(O)c(O)c1,7%,-1%,-24,i,-3,19µM*!
CN(C)C(=O)Oc1ccc2c(=O)c(-c3ccccc3)coc2c1,/,/,/,/,3,/
COc1ccc(C2SCC(=O)Nc3c2c(=O)[nH]n3C2CCCCC2)cc1 (configuration not stated),2%,-6%,-9,-105%*,-4,17%
Cc1[nH]c2ccccc2c1/C=C/[N+](=O)[O-],/,/,/,/,12,/
CC(C)N1CCN(Cc2c[nH]c3ccccc23)CC1,/,/,/,/,-1,/
COC(=O)C1=C(c2ccc(-c3ccccc3)c(F)c2)C[C@@H]2CC[C@H]1N2C(=O)NC1CC1,-4%,-4%,-41,i,3,8%
C=C1C(O)[C@@H]2O[C@]3(CC[C@H](/C=C/C(C)[C@@H]4CC(C)=CC5(O[C@H](C[C@@](C)(O)C(=O)O)CCC5O)O4)O3)CC[C@H]2O[C@@H]1C(O)CC(C)[C@H]1OC2(CCCCO2)CCC1C (some centres not stated),-2%,-3%,-78*,i,-6,5%
